D2 PAM-1 = Beta-Arrestin HTS for Positive Allosteric Modulators of the Human D2 Dopamine Receptor: Potentiators | potentiation, % (test concentration not listed) | DiscoveRx D2 beta-arrestin cells, luminescence, 90 min; 100% = 57 uM dopamine signal | 360,000 tested, 0.23% active | D(2) dopamine receptor (Homo sapiens), P14416; in the data active = potentiation above about 50%; inconclusive = mostly about 30% to 49%
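PathHunter beta-arrestin assay in DiscoveRx D2 cells. Compounds were added with an EC20 of dopamine (50 nM final) for 90 min at 37 deg C. Luminescence was read 1 h after detection reagent, with 57 uM dopamine as the EC100 control.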
D2 antag = HTS Assay for Allosteric Antagonists of the Human D2 Dopamine Receptor: Primary Screen for Antagonists; D(2) dopamine receptor (Homo sapiens), P14416; HEK293 TREx D2 cells, calcium flux, dopamine EC80; inhibition, % at 10 µM; 340,000 tested, 2% active; AID 485344, 2010; in the data active = inhibition above about 30%; inactive = below that, where a call was filed
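Read-out: kinetic calcium fluorescence (1 cycle/s) in inducible HEK293 T-REx D2 cells after an EC80 dopamine addition that followed 180 s compound preincubation. Loss of the dopamine response indicates antagonism.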
D2 ag-1 = HTS Assay for Allosteric Agonists of the Human D2 Dopamine Receptor: Primary Screen for Agonists | D(2) dopamine receptor (Homo sapiens), P14416 | HEK293 T-REx D2 cells, calcium flux agonist mode | activation, % at 2 µM | 340,000 tested, 0.53% active | AID 485358, 2010;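 active = activation over 3 SD above normal in the single-dose calcium agonist read, cut at about 30% in these data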
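HEK293 Trex D2 cells, tetracycline-induced, o/n 30 C 5% CO2; no-wash Ca dye, RT 30–90 min; 10-cycle baseline, 23 nl cpd added, kinetic Ca read 180 s; agonist hits = positive Ca response.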
D2 PAM-2 = HTS Assay for Positive Allosteric Modulators of the Human D2 Dopamine Receptor: Primary Screen for Potentiators; D(2) dopamine receptor (Homo sapiens), P14416; potentiation, % at 10 µM; HEK293 T-REx D2, calcium flux, EC20 dopamine potentiation; 340,000 tested, 0.34% active; AID 485347, 2010;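 active = potentiation over 3 SD above the plate norm, cut at about 30% in these data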
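Potentiation of an EC20 dopamine calcium response is measured in a force-coupled, tetracycline-inducible Hek293 Trex D2 line. Compound-only kinetic reads over 180 s flag agonists before dopamine addition.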
D2 ag-2 = Beta-Arrestin HTS for Positive Allosteric Modulators of the Human D2 Dopamine Receptor: Agonists | D(2) dopamine receptor (Homo sapiens), P14416 | DiscoveRx PathHunter D2 beta-arrestin, luminescence, 90 min; 100% = 57 uM dopamine signal | activation, % (concentration not given with the values) | 360,000 tested, 0.084% active; in the data active = activation above about 40%; inconclusive = between about 15% and that limit
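DiscoveRx PathHunter D2 beta-arrestin cells (2,100/well) attached overnight, then compound-stimulated 90 min at 37 C in HBSS/10 mM HEPES/0.1% Tween-20 buffer; beta-galactosidase complementation read by luminescence after 1 h at ambient temperature. Dopamine 57 uM final (EC100) as control.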
D3 arrestin ag = qHTS of D3 Dopamine Receptor Agonist: D3 Dopamine Receptor B-arrestin Agonist Confirmatory Assay; shares compounds with D2 ag-1; DiscoveRx D3 beta-arrestin cells, luminescence, 90 min; Potency, µM (highest dose often 76.9 µM), hits mostly activators; 2,300 tested, 4% active; AID 720506, 2013; also: nearly all actives have a fitted effect of over 70% in size
Target sequence (P35462 whole entry, looked up): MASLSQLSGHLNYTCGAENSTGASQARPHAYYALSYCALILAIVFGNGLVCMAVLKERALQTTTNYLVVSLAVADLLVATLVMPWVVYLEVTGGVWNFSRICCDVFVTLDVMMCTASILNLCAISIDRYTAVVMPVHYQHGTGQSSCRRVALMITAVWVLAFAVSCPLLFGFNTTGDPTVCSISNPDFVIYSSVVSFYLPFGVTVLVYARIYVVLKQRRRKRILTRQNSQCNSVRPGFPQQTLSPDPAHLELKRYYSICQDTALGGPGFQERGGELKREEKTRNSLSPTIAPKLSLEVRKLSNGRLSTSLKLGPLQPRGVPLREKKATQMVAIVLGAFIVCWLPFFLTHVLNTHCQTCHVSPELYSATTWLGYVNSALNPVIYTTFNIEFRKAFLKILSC
D2 ag-3 = qHTS of D3 Dopamine Receptor Agonist: D2 Dopamine Receptor B-arrestin Agonist Counterscreen | AID 720507, 2013 | Potency, µM (top dose mostly 76.9 µM), most hits filed as activators | shares compounds with D2 ag-1 | DiscoveRx PathHunter D2 beta-arrestin, luminescence, 90 min; response scale: percent relative to full dopamine signal | 2,300 tested, 5.9% active; also: nearly all actives have a fitted effect of over 70% in size
A number is an active result. An excerpt weighted towards active compounds, which were near 2.4% of everything screened. Unless noted, calls follow the shape of the dose curve; as a rule, active = well fitted activation curve with a large enough effect; inconclusive = small, poorly fitted or top-dose-only effect; inactive = flat fitted curve, though single readings scatter.

`Cc1ccc(Cl)cc1NC(=O)c1oc2c(c1C)-c1[nH]ncc1CC2` gave D2 ag-1 inactive and D2 PAM-2 inactive.
Screening Cc1ccc(C(=O)COC(=O)CCS(=O)(=O)c2ccccc2)cc1[N+](=O)[O-] returned D2 PAM-1 inactive, D2 ag-2 inactive, D3 arrestin ag inactive and D2 ag-3 inactive.
`CCC(=O)N1CCc2cc(S(=O)(=O)CCC(=O)Nc3ccc(C)cn3)ccc21` gave D2 PAM-1 inactive, D2 antag 64, D2 ag-1 57, D2 PAM-2 inactive, D2 ag-2 inactive, D3 arrestin ag inactive and D2 ag-3 inactive.
For Nc1cc(C(=O)OCC(=O)Nc2cccc(S(=O)(=O)N3CCOCC3)c2)ccc1Cl the results were D2 PAM-1 inactive and D2 ag-2 inactive.
For COc1ccc(-c2c(C#Cc3ccsc3)c3cc(-c4ccc5c(c4)OCO5)ccc3n2C)cc1 the results were D2 PAM-1 inactive, D2 antag inactive, D2 ag-1 inactive, D2 PAM-2 inactive, D2 ag-2 inactive, D3 arrestin ag inactive and D2 ag-3 inactive.
For Nc1cccc(C#Cc2ccc3c(=O)c4ccccc4oc3c2)c1 the results were D2 PAM-1 inactive, D2 antag inactive, D2 ag-1 inactive, D2 PAM-2 inactive, D2 ag-2 inactive, D3 arrestin ag inactive and D2 ag-3 inactive.
Screening Cc1cc(C)cc(NC(=O)c2cc(S(=O)(=O)N3CCCC3)ccc2F)c1 returned D2 ag-1 inactive and D2 PAM-2 inactive.
For CC1=CC(C)C(/C=N/N=C(N)N)C(C)C1 (stereo not given) the results were D2 PAM-1 inactive, D2 antag inactive, D2 ag-1 inactive, D2 PAM-2 inactive, D2 ag-2 inactive, D3 arrestin ag inactive and D2 ag-3 inactive.
`COc1ccc(NC(=O)C2(c3cccs3)CCOCC2)cc1Cl` gave D2 ag-1 inactive and D2 PAM-2 inactive.
`COc1ccc(-n2c(C)cc(C)c(C(C)=O)c2=S)cc1` gave D2 PAM-1 inactive, D2 antag inactive, D2 ag-1 54, D2 PAM-2 inactive, D2 ag-2 inactive, D3 arrestin ag inactive and D2 ag-3 inactive.
`COc1ccc(OC(C)C(=O)NCc2nc(-c3cccc(C)c3)no2)cc1` (stereo not given) gave D2 PAM-2 inactive.
For O=c1[nH]c(C2CCCN(S(=O)(=O)c3ccc(F)cc3)C2)nc2c1nnn2Cc1ccc(F)cc1 (stereo not given) the results were D2 PAM-1 inactive, D2 antag 67.8, D2 ag-1 inactive, D2 PAM-2 inactive, D2 ag-2 inactive, D3 arrestin ag inactive and D2 ag-3 inactive.
N#C/C(=C\c1ccncc1)c1nc2ccccc2[nH]1 was read as D2 PAM-1 inactive, D2 antag inactive, D2 ag-1 inactive, D2 PAM-2 inactive and D2 ag-2 inactive.
`O=C(Nc1cccc(Cl)c1)c1ccc(F)c(S(=O)(=O)NCc2ccc3c(c2)OCO3)c1` gave D2 PAM-1 inactive, D2 antag inactive, D2 ag-1 inactive, D2 PAM-2 inactive, D2 ag-2 inactive, D3 arrestin ag inactive and D2 ag-3 inactive.
For COc1ccc(Cc2nnc(Nc3ccc(Cl)cc3)[nH]c2=O)cc1 the results were D2 PAM-1 inactive, D2 antag inactive, D2 ag-1 inactive, D2 PAM-2 inactive and D2 ag-2 inactive.
Screening Nc1nc(CN2CCN(c3ccc(F)cc3)CC2)nc(N2CCCc3ccccc32)n1 returned D2 PAM-1 inactive, D2 antag 54.4, D2 ag-1 59.8, D2 PAM-2 inactive, D2 ag-2 inactive, D3 arrestin ag inactive and D2 ag-3 inactive.
COc1ccc(OC)c(NC(=O)NCCN2CCN(c3ccccc3)CC2)c1 was read as D2 PAM-1 inactive, D2 antag inactive, D2 ag-1 inactive, D2 PAM-2 inactive and D2 ag-2 inactive.
`Cc1nc2nc(NCc3ccc(Br)cc3)[nH]n2c(=O)c1Cc1ccccc1` gave D2 ag-1 inactive and D2 PAM-2 inactive.
O=C(c1ccc(C(F)(F)F)cc1)C1CCCN(C(=O)Cn2cncn2)C1 (stereo not given) was read as D2 PAM-1 inactive, D2 antag inactive, D2 ag-1 inactive, D2 PAM-2 inactive, D2 ag-2 inactive, D3 arrestin ag inactive and D2 ag-3 inactive.
O=c1c2cccnc2[nH]c(=S)n1CCCN1CCN(c2ccc(F)cc2)CC1 was read as D2 PAM-1 inactive, D2 antag 100.8, D2 ag-1 53.7, D2 PAM-2 inactive, D2 ag-2 inactive, D3 arrestin ag inactive and D2 ag-3 inactive.
For Cc1nc(S(=O)(=O)N2CCN(c3cccc(Cl)c3)CC2)cn1C the results were D2 PAM-2 inactive.
For O=C(NCCN1CCN(c2ccccc2)CC1)Nc1ccc(Cl)cc1 the results were D2 PAM-1 inactive, D2 antag 82.2, D2 ag-1 75.3, D2 PAM-2 inactive, D2 ag-2 inactive, D3 arrestin ag inactive and D2 ag-3 inconclusive.
`Cc1ccc(S(=O)(=O)N2CCOCC2)cc1NC(=O)CN1CCC(Cc2ccccc2)CC1` gave D2 PAM-1 inactive, D2 antag inactive, D2 ag-1 inactive, D2 PAM-2 inactive and D2 ag-2 inactive.
For CCOC(=O)C1CCN(C(=O)COc2ccc(S(=O)(=O)NC(C)C)cc2Cl)CC1 the results were D2 PAM-1 inactive, D2 antag inactive, D2 ag-1 inactive, D2 PAM-2 inactive and D2 ag-2 inactive.
Cn1c(=O)c2sccc2n(CC(=O)NCCC2=CCCCC2)c1=O was read as D2 PAM-1 inactive, D2 antag inactive, D2 ag-1 inactive, D2 PAM-2 inactive and D2 ag-2 inactive.
For Cc1cccc(Nc2nc(N)nc(CN3CCN(c4ccccc4)CC3)n2)c1 the results were D2 PAM-1 inconclusive, D2 antag 50.8, D2 ag-1 70.6, D2 PAM-2 inactive, D2 ag-2 inconclusive, D3 arrestin ag inactive and D2 ag-3 inconclusive.
COc1nc(-c2ccccc2)ccc1-c1noc(-c2ccccc2Br)n1 was read as D2 ag-1 inactive and D2 PAM-2 inactive.

Screens (PubChem BioAssay)
